The supplement of paper PMC6555819

Key:
Assay in all cases: PBM binding z-score (relative to random genomic background probes); higher = stronger binding; sequences stand for … in GC…GCGATTGACAGCGTAGAATGAAGG
[1] = test system: RARb homodimer (NR concentration 270 nM)
Procedure, shortened: (§1)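 Probes were double-stranded and carried 34-nt variable regions with direct-repeat seeds, single-nucleotide variants, half-site ablations and random human genomic background sequences, printed on custom Agilent 4×180K protein-binding microarrays. Arrays were incubated 1 h with ligand-free nuclear receptor dimers in PBS pH 7.4, 2% milk, 0.02% Triton X-100, 1 mM DTT, 0.2 mg/mL BSA and 0.4 mg/ml salmon testes DNA. Antibodies against each partner (one per run) detected binding, and scanned fluorescence was regression-normalized. Binding z-scores use the random background probes as reference.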

[2] = test system: RARg:RXRa (NR concentration 270 nM, RXRa partner concentration 90 nM)
Procedure, shortened: as §1

[3] = test system: RARg homodimer (NR concentration 270 nM)
Procedure, shortened: as §1

[4] = test system: RXRa DBDmut IVT, anti-RXR (DBD mutation: RXRa K156A/R161A, NR concentration 90 nM)
Procedure, shortened: as §1

[5] = test system: RXRa homodimer (NR concentration 180 nM)
Procedure, shortened: as §1

[6] = test system: THRa:RXRa (NR concentration 90 nM, RXRa partner concentration 90 nM)
Procedure, shortened: as §1

[7] = test system: THRa homodimer (NR concentration 90 nM)
Procedure, shortened: as §1

[8] = test system: VDR homodimer (NR concentration 270 nM)
Procedure, shortened: as §1

Row | Sequence | PBM binding z-score [1] | PBM binding z-score [2] | PBM binding z-score [3] | PBM binding z-score [4] | PBM binding z-score [5] | PBM binding z-score [6] | PBM binding z-score [7] | PBM binding z-score [8]
1 | GCTGCTAGGTCAACTGATGGGCAGCTAAAGCTCG | 3 | 4.73 | 5.5 | 1.45 | 2.89 | 2.68 | 0.684 | -0.378
2 | CGTCCAAGATCAGAGAGGTCAGTGAATGCCGAGT | 3.9 | 2.95 | 3 | 0.949 | 2.5 | 2.64 | 0.926 | 2.37
3 | TCAGACAGGTGAAGGTAACTCGGGTACGCAGTCG | 1.04 | 0.783 | 0.664 | 1.16 | 1.23 | 1.66 | 0.72 | 0.873
4 | TCAGACAGGTGAAGGTAAGTCAGGTACGCAGTCG | 1.09 | 0.505 | 0.581 | 1.17 | 0.716 | 0.959 | 0.538 | 0.0228
5 | CCTAGCAGGCCAATCTGGGTCACTCAGGGCTTGA | 2.15 | 0.923 | 1.06 | 0.0967 | 0.498 | 3.58 | 0.158 | -0.303
6 | ATCTCTAGGTAAGATTCAGTTCAGTGAAGAACGC | 0.59 | 0.513 | 0.134 | 0.381 | 0.0885 | 0.976 | 0.542 | 1.31
7 | ATCGAAAGGTCGAAGGTGAGTATTCCCACCCGAA | 2.4 | 4.36 | 3.76 | 1.17 | 5.41 | 2.13 | 0.00651 | 0.282
